# Assay results reported in the supplement of paper PMC9399229.
# Counter-ions that a name gives are not always drawn. ± gives the standard deviation of the averaged measurements. In all, about 1,900 compounds were measured (“relative cell viability (CellTiter-Glo), compound alone”: median about 1, lowest 2% from about 0.16 on). Only a selection was taken, and the lowest values are over-represented in it overall.
# System: Hep3B
# Assay: relative cell viability (CellTiter-Glo), compound alone (fraction); higher = more viable cells (less growth inhibition)
# Details: cabozantinib 0 µM; 4 days
row,SMILES,relative cell viability
1,CNc1nc(Nc2cnn([C@H]3CCN(C4COC4)C[C@@H]3F)c2Cl)ncc1C(F)(F)F,1.14 ± 0.02
2,Clc1ccc(C2(c3ccc(-c4cn[nH]c4)cc3)CCNCC2)cc1,0.972 ± 0.2
3,CC1=C(C(=O)OC2CCCCC2)C(c2ccc([N+](=O)[O-])cc2)C2=C(CC(C)(C)CC2=O)N1 (configuration not stated),1.19 ± 0.022
4,COC(=O)C1=CO[C@@H](O[C@@H]2O[C@H](CO)[C@@H](O)[C@H](O)[C@H]2O)[C@@H]2C(CO)=CC[C@H]12 [Geniposide],1.11 ± 0.078
5,COc1ccc(NS(=O)(=O)c2sc3ccc(Cl)cc3c2C)cc1N1CCNCC1,0.974 ± 0.19
6,CCNC(=O)C#Cc1ccc2c(C(=Nc3ccc(CN(C)C)cc3)c3ccccc3)c(O)[nH]c2c1,0.278 ± 0.007
7,CCOC(=O)CCNc1cc(N2CCc3ccccc3CC2)nc(-c2ccccn2)n1,0.742 ± 0.084
8,Cc1cc(OCc2nnc(SC3CCCC3)n2-c2cccnc2)ccc1-c1ccc(S(C)(=O)=O)cc1,1.07 ± 0.024
9,CCOC(=O)Nc1cc(-c2ccc(C)c(NS(C)(=O)=O)c2)nn2c(C)nnc12 [Bromosporine],0.851 ± 0.044
10,CCc1c(O)cc(O)c(C(=O)c2ccc(OCCN3CCOCC3)c(OC)c2)c1CC(=O)N(CCOC)CCOC,0.48 ± 0.01
11,COC(=O)C[C@H](NC(=O)[C@H](C)NC(=O)[C@@H](NC(=O)OCc1ccccc1)C(C)C)C(=O)CF,1 ± 0.094
12,NC(=O)c1cccc2[nH]c(-c3ccc(C4CCCN4)cc3F)nc12 (configuration not stated),0.981 ± 0.079
13,NC1=N[C@@](c2cccc(-c3cncnc3)c2)(c2ccnc(C(F)F)c2)c2cccc(F)c21,1.34 ± 0.037
14,COc1cccc2c1C(=O)c1c(O)c3c(c(O)c1C2=O)C[C@@](O)(C(C)=O)C[C@@H]3O[C@H]1C[C@H](N)[C@H](O)[C@H](C)O1 [Daunorubicin HCl],0.0682 ± 0.0026
15,COc1cccc2c1C(=O)c1c(O)c3c(c(O)c1C2=O)C[C@@](O)(C(=O)CO)C[C@@H]3O[C@H]1C[C@H](N)[C@H](O)[C@H](C)O1 [Doxorubicin (Adriamycin)],0.144 ± 0.0086
16,COc1cccc2c1C(=O)c1c(O)c3c(c(O)c1C2=O)C[C@@](O)(C(=O)CO)C[C@@H]3O[C@H]1C[C@H](N)[C@@H](O)[C@H](C)O1 [Epirubicin HCl],0.0641 ± 0.0026
17,COc1cccc2c1C(=O)c1c(O)c3c(c(O)c1C2=O)C[C@@](O)(C(=O)CO)C[C@@H]3O[C@H]1C[C@H](N)[C@H](O[C@@H]2CCCCO2)[C@H](C)O1 [Pirarubicin],0.157 ± 0.078
18,O=C(O)c1cc(I)ccc1NC(=O)[C@H](Cc1ccccc1)NCc1ccccc1,1.03 ± 0.032
19,C=CC(=O)N1CCC(Oc2cc3c(Nc4ccc(Cl)c(Cl)c4F)ncnc3cc2OC)CC1 [Poziotinib (HM781-36B)],0.933 ± 0.022
20,CN(C)CCN1C(=O)c2cccc3cc(N)cc(c23)C1=O [Amonafide],1.22 ± 0.09
21,C=CC(=O)Nc1ccc2ncnc(Nc3ccc(OCc4cccc(F)c4)c(Cl)c3)c2c1,1.41 ± 0.053
22,NC(=O)Nc1sc(-c2ccc(F)cc2)cc1C(N)=O,1.1 ± 0.043
23,NC(=O)Nc1cc(-c2cccc(F)c2)sc1C(=O)N[C@H]1CCCNC1,0.151 ± 0.016
24,COc1cc(C(=O)NC2CCCNC2)cc(OC)c1OC (configuration not stated) [Troxipide],1.07 ± 0.12
25,O=C(NO)c1cccc(C(=O)NCCc2ccccc2)c1,1.16 ± 0.059
26,COc1cc2ncc(-c3ccccc3)nc2cc1OC [Tyrphostin AG 1296],1 ± 0.02

row,SMILES,relative cell viability
1,Nc1nccc2c1ncn2C1C=C(CO)C(O)C1O (configuration not stated) [3-Deazaneplanocin A (DZNeP)],0.933 ± 0.013
2,Cc1nc(C#Cc2ccnc(Cl)c2)c(C)n1-c1ccc(OC(F)(F)F)cc1,1 ± 0.056
3,O=C(/C=C/c1ccc2ccccc2n1)c1ccncc1,0.167 ± 0.0076
4,CCOC(=O)n1ccn(C)c1=S [Carbimazole],1.02 ± 0.14
5,COc1nc(N)nc2c1ncn2[C@@H]1O[C@H](CO)[C@@H](O)[C@@H]1O [Nelarabine],1.1 ± 0.035
6,COc1ccc(C[C@H](N)C(=O)N[C@H]2[C@@H](O)[C@H](n3cnc4c(N(C)C)ncnc43)O[C@@H]2CO)cc1 [Puromycin 2HCl],0.0517 ± 0.001
7,CNc1ncnc2c1ncn2[C@@H]1O[C@H](CO)[C@@H](O)[C@H]1O [N6-methyladenosine (m6A)],1.15 ± 0.042
8,COc1cc(-c2cc(-c3ccc(N4CCNCC4)cc3)cnc2C)cc(OC)c1OC,0.937 ± 0.023
9,COc1ccc(-c2cnc3c(-c4cccc5ncccc45)cnn3c2)cc1,1.31 ± 0.03
10,c1cc(-c2cnn3cc(-c4ccc(N5CCNCC5)cc4)cnc23)c2cccnc2c1,0.142 ± 0.013
11,CCCNCC(O)COc1ccccc1C(=O)CCc1ccccc1 (configuration not stated) [Propafenone HCl],0.855 ± 0.07
12,Cc1cc(-c2ccc(CC(=O)Nc3ccc(-c4cccnc4)cc3)cc2)ccn1,1.268 ± 0.0057
13,CC(C=CC(=O)NO)=CC(C)C(=O)c1ccc(N(C)C)cc1 (configuration not stated) [Trichostatin A (TSA)],0.131 ± 0.019
14,CN1CCN(c2ccc(Nc3cc(-c4cccc(-n5ccc6cc(C7CC7)cc(F)c6c5=O)c4CO)cn(C)c3=O)nc2)CC1,1.1 ± 0.14
15,Cc1cc(NC(=O)c2cccc(NC(=O)/C=C/CN(C)C)c2)ccc1Nc1nccc(-c2cccnc2)n1,0.837 ± 0.011
16,O=C(c1cncc(Br)c1)N1CCC(N2CCCC2)CC1,1.03 ± 0.058
17,O=C(COc1cccc2c(=O)[nH]ccc12)c1ccccc1,1.16 ± 0.033
18,CC(C)c1ccc(NC(=O)Cn2cnc3c2c(=O)n(C)c(=O)n3C)cc1,1.02 ± 0.041
19,Cc1ccc(C(=O)N(CCCN)[C@@H](c2oc3cc(Cl)ccc3c(=O)c2Cc2ccccc2)C(C)C)cc1,0.245 ± 0.0053
20,CC1=C(C(=O)Nc2cc3cn[nH]c3cc2F)C(c2ccc(C(F)(F)F)cc2)CC(=O)N1 (configuration not stated),1.3 ± 0.16
21,CN(C)C(=S)NN=C(c1ccccn1)c1ccccn1,0.265 ± 0.025
22,C/C(=N\NC(=S)N1CCC1)c1ccccn1,0.0813 ± 0.0087
23,CCN(CC)C(=S)SSC(=S)N(CC)CC [Disulfiram],0.134 ± 0.012
24,CN1CCN(c2ccc(OC(F)(F)F)c(Nc3ncc4c(n3)-c3c(c(C(N)=O)nn3CCO)CC4)c2)CC1,0.48 ± 0.02
25,O=C(N/N=C/c1ccc(O)c(O)c1)c1cc2ccccc2cc1O [Dynasore],0.932 ± 0.05
26,Cc1nc2c([nH]1)-c1ccccc1N(C(=O)c1ccc(NC(=O)c3ccccc3-c3ccccc3)cc1)CC2 [Conivaptan HCl],1.12 ± 0.15
